# Paper PMC10668032, “Altered binding affinity of SIX1-Q177R correlates with enhanced WNT5A and WNT pathway effector expression in Wilms tumor”
# Whole data set: some 33,000 sequences, median “e-score” near -0.05, cut for the highest 2% near 0.38. Only a selection was taken, and the highest values are over-represented in it overall.
# Target: T1, SIX1-Q177R homeodomain (human, UniProt Q15475 108-198, Q177R)
# T1 sequence: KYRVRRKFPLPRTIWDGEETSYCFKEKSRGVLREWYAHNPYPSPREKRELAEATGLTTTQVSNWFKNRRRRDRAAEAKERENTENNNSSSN
# Assay: universal protein binding microarray; Universal all-10-mer PBM (8x60K, AMADID 030236), 300 nM GST-tagged protein, Alexa Fluor 488 anti-GST; buffer, salt, pH and temperature not stated (as in Berger); high values mean tight binding
# Conditions: protein: ivt; tags: N-terminal GST; dsDNA, one strand shown
# Method in brief: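 GST-tagged homeodomains were made by in vitro transcription/translation and quantified by anti-GST western blot against a recombinant GST standard curve. They were applied in duplicate at 300 nM final concentration to universal 'all 10-mer' protein binding microarrays (8×60K format). Binding was quantified as 8-mer E-scores with the Universal PBM Analysis Suite.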
row,Sequence,binding signal [E-score]
1,ATGACGCC,0.172 ± 0.00576
2,CTACGACA,0.172 ± 0.0171
3,CTAACCCC,0.223 ± 0.0193
4,CGAAACCC,0.16 ± 0.0514
5,CTAGGGTA,0.236 ± 0.0217
6,AAGTGTCC,0.332 ± 0.00652
7,CTTGTGTC,0.168 ± 0.0605
8,AGGGGTAG,0.269 ± 0.00879
9,GTTTCACA,0.161 ± 0.0356
10,GGAACCCC,0.165 ± 0.0247
11,GCATAAAC,0.184 ± 0.0176
12,CGGTGTGA,0.434 ± 0.0168
13,CGCACGAC,0.187 ± 0.0218
14,ACCTGCCT,0.198 ± 0.0238
15,AGGTGACT,0.165 ± 0.006
16,GGAACACA,0.189 ± 0.0298
17,CGCCGTAC,0.178 ± 0.00701
18,GTGGGTCA,0.166 ± 0.0309
19,ACTGCGTG,0.29 ± 0.0171
20,ACGGTGCT,0.179 ± 0.0133
21,GTGCCAAC,0.156 ± 0.0339
22,AGTCGGTG,0.297 ± 0.0328
23,GCCCACAC,0.255 ± 0.0252
24,GTGCGTGA,0.163 ± 0.0169
25,CACCTTGG,0.344 ± 0.0104

row,Sequence,binding signal [E-score]
1,ACACGAAG,0.346 ± 0.00991
2,ATTGTGTA,0.151 ± 0.0397
3,ATGGTATC,0.3344 ± 0.0022
4,CCGCCCGA,0.174 ± 0.00646
5,AATCTGGT,0.159 ± 0.0527
6,GTGTATTA,0.401 ± 0.0189
7,AGAGTGTG,0.247 ± 0.0115
8,CGTGTCTA,0.405 ± 0.0182
9,ACACCCCG,0.466 ± 0.00875
10,ACCCCGAT,0.229 ± 0.00378
11,CACTCGAC,0.211 ± 0.00795
12,AGATGACA,0.1652 ± 0.000311
13,GACACGTA,0.39 ± 0.0131
14,CTCCTACA,0.243 ± 0.0252
15,AGCGTGTA,0.419 ± 0.0156
16,GGTGTTCA,0.4614 ± 0.000559
17,CACTCCAA,0.161 ± 0.0414
18,ACTGATAC,0.295 ± 0.00533
19,CACTCGGG,0.225 ± 0.016
20,TGTGTCAA,0.303 ± 0.0203
21,CAGTACAC,0.433 ± 0.00665
22,ACTTACCC,0.186 ± 0.0205
23,CCGGGTCA,0.285 ± 0.0196
24,GATGACAC,0.4656 ± 0.00203
25,CACCAAAC,0.283 ± 0.0195

row,Sequence,binding signal [E-score]
1,CCGTGTGA,0.299 ± 0.0309
2,AGTTTATC,0.208 ± 0.0174
3,CCCTTGTA,0.2081 ± 0.00151
4,GATACCAA,0.263 ± 0.0211
5,ACACCACA,0.485 ± 0.000106
6,GTTCGGTA,0.156 ± 0.0218
7,ACCCTCCG,0.271 ± 0.0147
8,CCCCGCCC,0.223 ± 0.0451
9,CATTACTC,0.173 ± 0.0527
10,ACACTGGC,0.379 ± 0.00546
11,CCCTACCA,0.167 ± 0.0194
12,CGGTGTCA,0.4918 ± 0.00175
13,GTGTATGA,0.412 ± 0.0071
14,CCACTTGC,0.163 ± 0.00866
15,AGCACACG,0.257 ± 0.015
16,CCCGCGTA,0.154 ± 0.0151
17,CACCCCAG,0.36 ± 0.0234
18,CTGATACC,0.312 ± 0.00631
19,TGTACGAA,0.157 ± 0.0609
20,CGCACACG,0.24 ± 0.0245
21,AAACCTGG,0.169 ± 0.0219
22,GTACTCGA,0.19 ± 0.0242
23,ACACATGC,0.176 ± 0.0202
24,AAGTACAC,0.425 ± 0.0204
25,AACACTCG,0.337 ± 0.0357

row,Sequence,binding signal [E-score]
1,GGTGCAAC,0.272 ± 0.00472
2,CACCCGGA,0.388 ± 0.0297
3,CGGTGCAA,0.259 ± 0.00579
4,CGCACCCG,0.245 ± 0.0361
5,TACACGTA,0.355 ± 0.0208
6,ATGAGACA,0.159 ± 0.0072
7,ACATACAC,0.421 ± 0.012
8,GGGGTTCA,0.256 ± 0.0435
9,CACCCCTC,0.3928 ± 0.00375
10,CCACACGG,0.197 ± 0.0212
11,ACGTAACA,0.199 ± 0.0228
12,ACACGGTG,0.438 ± 0.00996
13,GAGTGTAA,0.42 ± 0.0292
14,CCCTCTAC,0.205 ± 0.0116
15,ATGGATAC,0.278 ± 0.0318
16,ACCACACA,0.196 ± 0.00984
17,TATGGACA,0.167 ± 0.0099
18,CACGAGGG,0.189 ± 0.00843
19,CACGAGTA,0.167 ± 0.0394
20,AGGATACT,0.167 ± 0.0416
21,CACCGCGA,0.238 ± 0.0133
22,CCCCCGCA,0.218 ± 0.0293
23,ACAACACG,0.358 ± 0.0104
24,GGAGTCAC,0.3325 ± 0.00242
25,TAGAGTAA,0.199 ± 0.00264

row,Sequence,binding signal [E-score]
1,TAGTGTCA,0.454 ± 0.00792
2,ACACACGG,0.301 ± 0.0255
3,CCTACACC,0.4819 ± 0.00223
4,ACACGGAT,0.392 ± 0.0346
5,ACTAGGTG,0.218 ± 0.00902
6,AGACCCCA,0.175 ± 0.0169
7,ACACAAAT,0.167 ± 0.0837
8,GTGGTGTA,0.481 ± 0.00765
9,AAGGATCC,0.178 ± 0.0155
10,ACCCCTGC,0.235 ± 0.0269
11,CACCTGGC,0.152 ± 0.00727
12,GGAGGGTA,0.224 ± 0.0107
13,AACCTACA,0.192 ± 0.0148
14,GAACCCAC,0.19 ± 0.0124
15,GTGTGTAA,0.337 ± 0.0168
16,CCTTGACA,0.253 ± 0.00743
17,CGTGTAAA,0.435 ± 0.0253
18,CAACTACA,0.2474 ± 0.00148
19,CACTTCAA,0.265 ± 0.016
20,AAGGGAGT,0.181 ± 0.0594
21,AACACGCA,0.396 ± 0.0109
22,AGCGACAC,0.465 ± 0.00955
23,GTATACAA,0.155 ± 0.0122
24,GGGGTAAC,0.293 ± 0.0173
25,GACACACC,0.422 ± 0.0192

row,Sequence,binding signal [E-score]
1,ACAGTACA,0.203 ± 0.0245
2,CACGGATG,0.155 ± 0.0314
3,GCTGAACA,0.169 ± 0.0308
4,AATCGACA,0.173 ± 0.025
5,CCAGACAC,0.37 ± 0.0149
6,CCGGATCC,0.249 ± 0.0202
7,ACTCCAAG,0.2 ± 0.00662
8,AAACACTG,0.344 ± 0.0208
9,GTGTCTCA,0.371 ± 0.00405
10,AGGACCCC,0.205 ± 0.0283
11,ACCCGACT,0.207 ± 0.0388
12,CACTAACC,0.17 ± 0.00501
13,GGTGTTAA,0.475 ± 0.00681
14,ACCCCTGA,0.2405 ± 0.00201
15,AACACGTA,0.343 ± 0.0046
16,CTCTTACA,0.183 ± 0.018
17,ACTCTTAT,0.212 ± 0.0414
18,GTACCTAC,0.152 ± 0.0312
19,CTGGTATC,0.274 ± 0.0156
20,AACACCCA,0.4561 ± 0.00225
21,ACGTGTAG,0.347 ± 0.0241
22,GTACACTA,0.432 ± 0.0136
23,AGTAGGGG,0.196 ± 0.0406
24,ACACTCTA,0.367 ± 0.0161
25,ACTACACA,0.265 ± 0.0483

row,Sequence,binding signal [E-score]
1,AACACACG,0.231 ± 0.0156
2,CTCCACAC,0.251 ± 0.0305
3,GGAGTCGA,0.227 ± 0.0424
4,CCCCACTC,0.18 ± 0.00661
5,ACTAGGAG,0.219 ± 0.0299
6,ATTGATCC,0.187 ± 0.0355
7,ATTACTCC,0.287 ± 0.0213
8,CACCAATG,0.222 ± 0.00267
9,CACACTCA,0.21 ± 0.0192
10,ATTCACTC,0.151 ± 0.0349
11,GGGGTTAC,0.261 ± 0.0216
12,GAAACACC,0.4545 ± 0.000905
13,ACACCGCC,0.4737 ± 0.0034
14,CAGCGTTA,0.187 ± 0.0162
15,GCGCGACA,0.155 ± 0.0207
16,GGCGTACA,0.283 ± 0.0225
17,TCTCAACA,0.219 ± 0.0267
18,CACGTGTC,0.398 ± 0.00923
19,AGTGTTAT,0.395 ± 0.041
20,CACCGCCC,0.3 ± 0.0125
21,AGACCCCG,0.281 ± 0.0369
22,GACTACAC,0.428 ± 0.0046
